# Measured values reported in PubChem BioAssay (Tox21).
# Records with an inconclusive call do not appear. Entries that show only a call come without a potency. The source made the active and inactive calls. Unless noted, calls follow the shape of the dose curve; as a rule, active = well fitted curve in the direction sought with a large enough effect in the repeat runs; inconclusive = weak or mixed curves; inactive = no such curve, though single readings can be large; an effect the other way counts as inactive or inconclusive.
# Legend:
# [1] = qHTS assay to identify aromatase inhibitors - cell viability counter screen (AID 743084);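 also: cells stimulated with testosterone during compound exposure; nearly all actives have a fitted effect of over 55% in size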
# [2] = molecular target: Aryl hydrocarbon receptor (Homo sapiens) (UniProt P35869); experiment: qHTS assay to identify small molecule that activate the aryl hydrocarbon receptor (AhR) signaling pathway (AID 743085); also: nearly all actives have a fitted effect of over 15% in size; also: potency is read from the fitted curve at half-maximal effect;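 as to activation: HG2L7.5c1 human HepG2 liver cells with stably integrated DRE-driven firefly reporter; series mostly up to about 70 µM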
# Chain of Aryl hydrocarbon receptor (Homo sapiens) (P35869 whole entry, looked up): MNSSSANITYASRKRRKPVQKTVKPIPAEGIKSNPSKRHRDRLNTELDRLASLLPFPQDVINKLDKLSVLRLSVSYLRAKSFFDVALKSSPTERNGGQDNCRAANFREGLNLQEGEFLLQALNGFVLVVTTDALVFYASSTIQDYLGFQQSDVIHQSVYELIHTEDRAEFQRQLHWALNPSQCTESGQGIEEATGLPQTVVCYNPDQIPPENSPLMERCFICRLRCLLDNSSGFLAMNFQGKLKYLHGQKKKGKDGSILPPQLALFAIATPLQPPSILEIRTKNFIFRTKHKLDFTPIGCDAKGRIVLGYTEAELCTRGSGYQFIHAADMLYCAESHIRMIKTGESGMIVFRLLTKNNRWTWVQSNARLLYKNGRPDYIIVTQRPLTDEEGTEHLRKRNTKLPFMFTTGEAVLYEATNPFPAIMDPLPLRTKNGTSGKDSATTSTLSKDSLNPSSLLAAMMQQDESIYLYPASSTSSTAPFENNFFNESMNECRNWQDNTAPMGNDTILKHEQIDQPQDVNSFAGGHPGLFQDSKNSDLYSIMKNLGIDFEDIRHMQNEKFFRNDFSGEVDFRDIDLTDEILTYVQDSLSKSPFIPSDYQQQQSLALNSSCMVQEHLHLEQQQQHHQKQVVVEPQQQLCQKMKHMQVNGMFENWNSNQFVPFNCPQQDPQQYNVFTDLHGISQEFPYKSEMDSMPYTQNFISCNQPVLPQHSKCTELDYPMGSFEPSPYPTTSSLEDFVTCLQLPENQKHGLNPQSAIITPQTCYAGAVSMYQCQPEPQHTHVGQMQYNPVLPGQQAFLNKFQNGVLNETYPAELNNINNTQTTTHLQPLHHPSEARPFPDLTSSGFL
# Outline: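 Steps: seed HepG2-AhR-luc cells; allow 5 h at 37C; pin-transfer test compound or vehicle; incubate 24 h at 37C; add viability dye (30 min, 37C) and read fluorescence; add luciferase substrate (30 min, RT) and read luminescence.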
# [3] = qHTS assay to identify small molecule that activate the aryl hydrocarbon receptor (AhR) signaling pathway - cell viability counter screen (AID 743086);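 also: HepG2 liver cells carrying the AhR DRE luciferase reporter; series mostly up to about 70 µM; nearly all actives have a fitted effect of over 45% in size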
# Outline: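 HepG2-AhR-luc (HG2L7.5c1) cells, 4000/well, were preincubated 5 h at 37C, exposed to compound in qHTS format for 24 hr at 37C, then given CellTiter-Fluor for 30 min; viability was read as fluorescence in the reporter wells.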
# [4] = molecular target: Peroxisome proliferator-activated receptor gamma (Homo sapiens) (UniProt P37231); experiment: qHTS assay to identify small molecule agonists of the peroxisome proliferator-activated receptor gamma (PPARg) signaling pathway (AID 743094; active = well fitted activation curve with a large enough effect in the signal ratio in the repeat runs, not every such curve was filed as active; the % refers to the signal ratio)
# Chain of Peroxisome proliferator-activated receptor gamma (Homo sapiens) (P37231 whole entry, looked up): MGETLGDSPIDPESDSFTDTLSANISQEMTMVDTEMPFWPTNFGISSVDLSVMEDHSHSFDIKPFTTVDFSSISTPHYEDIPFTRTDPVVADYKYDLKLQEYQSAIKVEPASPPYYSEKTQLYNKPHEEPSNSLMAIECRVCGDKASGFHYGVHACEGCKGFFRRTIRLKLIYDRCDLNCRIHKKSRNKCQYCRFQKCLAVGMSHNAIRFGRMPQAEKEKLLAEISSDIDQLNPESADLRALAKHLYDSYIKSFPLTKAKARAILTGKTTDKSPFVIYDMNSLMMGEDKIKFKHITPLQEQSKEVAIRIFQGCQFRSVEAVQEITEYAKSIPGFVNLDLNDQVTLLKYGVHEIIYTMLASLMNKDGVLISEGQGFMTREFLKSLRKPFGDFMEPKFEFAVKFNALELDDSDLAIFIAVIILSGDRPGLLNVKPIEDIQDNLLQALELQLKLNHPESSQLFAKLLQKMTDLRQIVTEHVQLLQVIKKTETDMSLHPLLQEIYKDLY
# Outline: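 Following 5 h plating at 37C, PPARg-bla HEK293H cells receive compound or DMSO for 17 h; fluorescence intensity is recorded after LiveBLAzer B/G loading for 1 h at room temperature.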
# [5] = qHTS assay to identify small molecule antagonists of the peroxisome proliferator-activated receptor gamma (PPARg) signaling pathway - cell viability counter screen (AID 743194); also: nearly all actives have a fitted effect of over 55% in size; also: potency is read from the fitted curve at half-maximal effect
# Outline: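 PPARg-UAS-bla HEK293H cells were plated, rested 5 h at 37 C, then treated with compounds plus rosiglitazone (50 nM final) for 17 h at 37 C; viability was then read by CellTiter-Glo luminescence after 30 min at room temperature.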
# [6] = qHTS assay for small molecule agonists of the antioxidant response element (ARE) signaling pathway (AID 743202; active = well fitted activation curve with a large enough effect in the signal ratio in the repeat runs, not every such curve was filed as active; the % refers to the signal ratio; also: potency is read from the fitted curve at half-maximal effect)
# Outline: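 Compounds delivered in DMSO to ARE-bla HepG2 cells (2,000 cells/well, pre-incubated 5 h) and left 16 h at 37 C. LiveBLAzer B/G FRET substrate then added for 2 h at RT before fluorescence reading.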
# [7] = qHTS assay for small molecule agonists of the antioxidant response element (ARE) signaling pathway - cell viability counter screen (AID 743203; calls by dose curve; also: nearly all actives have a fitted effect of over 55% in size; also: potency is read from the fitted curve at half-maximal effect)
# Outline: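 Compounds in DMSO were pinned onto ARE-bla HepG2 cells plated 5 hrs earlier at 2,000 cells/well. Sixteen hours later at 37C/5% CO2, CellTiter-Glo was added and luminescence measured after 30 min at room temperature.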
# [8] = qHTS assay for small molecule activators of the heat shock response signaling pathway - cell viability counter screen (AID 743209); also: nearly all actives have a fitted effect of over 50% in size
# Outline: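 Counter screen for cytotoxicity in HeLa HSE-bla reporter cells. Treatment was 5 h at 37 C; viability was detected by luminescent ATP assay (CellTiter-Glo) in the same wells as the beta-lactamase read.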
# [9] = qHTS assay for small molecule activators of the heat shock response signaling pathway (AID 743210; active = well fitted activation curve with a large enough effect in the signal ratio in the repeat runs, with a control signal flat, not every such curve was filed as active; the % refers to the signal ratio;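 also: HeLa cells with beta-lactamase reporter driven by heat shock elements; series mostly up to about 63 µM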)
# Outline: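 Reporter gene assay: HeLa cells stably bearing an HSE-bla construct, compound treatment 5 h at 37 C, LiveBLAzer substrate 2.5 h at RT, fluorescence intensity.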
# [10] = molecular target: Peroxisome proliferator-activated receptor gamma (Homo sapiens) (UniProt P37231); experiment: qHTS assay to identify small molecule antagonists of the peroxisome proliferator-activated receptor gamma (PPARg) signaling pathway (AID 743191; calls by dose curve; also: series mostly up to about 63 µM; nearly all actives have a fitted effect of over 30% in size)
# Outline: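 GeneBLAzer PPARg UAS-bla HEK293H cells carrying a UAS-driven beta-lactamase reporter were plated at 3000 cells/well, preincubated 5 h at 37C, then given compound for 17 h at 37C; LiveBLAzer B/G FRET substrate was read after 1 h at room temperature.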
SMILES,Potency [1],Potency [2],outcome [3],Potency [4],Potency [5],Potency [6],Potency [7],outcome [8],Potency [9],Potency [10]
OCCN1CCN(CCO)CC1,inactive,inactive,inactive,inactive,inactive,inactive,inactive,inactive,inactive,
O=C1CCCCC1C1CCCCC1 (stereo not given),inactive,inactive,inactive,inactive,inactive,,inactive,inactive,inactive,
C=CCCC=C,inactive,inactive,inactive,inactive,inactive,,inactive,inactive,,
CC(=O)N(CC(O)CN(C(C)=O)c1c(I)c(C(=O)NCC(O)CO)c(I)c(C(=O)NCC(O)CO)c1I)c1c(I)c(C(=O)NCC(O)CO)c(I)c(C(=O)NCC(O)CO)c1I (stereo not given),inactive,inactive,inactive,inactive,,inactive,inactive,inactive,inactive,inactive
CCOc1ccc(OCC)c(Cl)c1,inactive,inactive,inactive,inactive,,inactive,inactive,inactive,,inactive
CCCCC(CC)COC(=O)COc1cc(Cl)c(Cl)cc1Cl (stereo not given),inactive,inactive,inactive,inactive,inactive,inactive,inactive,inactive,inactive,
Cc1cccc(C)c1NC(=O)CN1CCCCCC1,inactive,inactive,inactive,inactive,inactive,inactive,inactive,inactive,inactive,
Cc1ccc(C(C)C)cc1O,inactive,inactive,inactive,inactive,inactive,inactive,inactive,inactive,inactive,
FC(F)(F)C(Cl)(Cl)Cl,inactive,inactive,inactive,inactive,inactive,inactive,inactive,inactive,inactive,
C1CSCCS1,inactive,inactive,inactive,inactive,inactive,inactive,inactive,inactive,,
CC1=C(O)C(=O)OC1C (stereo not given),inactive,inactive,inactive,inactive,inactive,,inactive,inactive,inactive,
N#Cc1ccc(C(c2ccc(C#N)cc2)n2cncn2)cc1,inactive,inactive,inactive,inactive,,inactive,inactive,inactive,inactive,inactive
CCOC(=O)CS,inactive,inactive,inactive,inactive,inactive,inactive,inactive,inactive,,
Clc1cccc(-c2cc(Cl)cc(Cl)c2)c1,inactive,inactive,inactive,inactive,inactive,inactive,inactive,inactive,,
NCCC(O)(P(=O)(O)O)P(=O)(O)O,inactive,inactive,inactive,inactive,inactive,inactive,inactive,inactive,inactive,
CCOC(=O)c1ccccc1O,inactive,inactive,inactive,inactive,inactive,,inactive,inactive,inactive,
O=C(O)c1cccc(Cl)c1Cl,inactive,inactive,inactive,inactive,inactive,inactive,inactive,inactive,,
CCCCNCCCC,inactive,inactive,inactive,inactive,inactive,inactive,inactive,inactive,inactive,
CCCc1c2oc(C(=O)O)cc(=O)c2cc2c(=O)cc(C(=O)O)n(CC)c12,inactive,inactive,inactive,inactive,inactive,inactive,inactive,inactive,inactive,
COc1ccc(S(=O)(=O)Nc2nnc(CC(C)C)s2)cc1,inactive,inactive,inactive,inactive,inactive,inactive,inactive,inactive,inactive,
OCCN(CCO)CCN(CCO)CCO,inactive,inactive,inactive,inactive,inactive,,inactive,inactive,,

SMILES,Potency [1],Potency [2],outcome [3],Potency [4],Potency [5],Potency [6],Potency [7],outcome [8],Potency [9],Potency [10]
Cc1ccc(C=O)s1,inactive,inactive,inactive,inactive,inactive,inactive,inactive,inactive,,
C=CC(C)(O)CC/C=C(\C)CCC=C(C)C (stereo not given),inactive,inactive,inactive,inactive,inactive,,inactive,inactive,inactive,
CCCCN1C[C@H](O)[C@@H](O)[C@H](O)[C@H]1CO,inactive,inactive,inactive,inactive,inactive,,inactive,inactive,inactive,
OCCN(CCO)c1ccccc1,inactive,inactive,inactive,inactive,inactive,,inactive,inactive,inactive,
CC(C)=CCC[C@](C)(O)[C@@H]1CC=C(C)CC1,inactive,inactive,inactive,,inactive,,inactive,,,
CC1(O)CSC(C)(O)CS1 (stereo not given),inactive,inactive,inactive,,inactive,,inactive,inactive,inactive,inactive
O=C1C=CC(=O)O1,inactive,inactive,inactive,,inactive,inactive,inactive,inactive,inactive,inactive
CCCCCCCOC(=O)CCC,inactive,inactive,inactive,,inactive,inactive,inactive,inactive,inactive,
CN1CCN(C2=Nc3ccccc3Oc3ccc(Cl)cc32)CC1,inactive,inactive,inactive,inactive,inactive,,inactive,inactive,inactive,
CC(C)=CCCC(C)CCOC=O (stereo not given),inactive,inactive,inactive,,43.6 µM (active),,54.5 µM (active),,,
CCOc1ccc2nc(N)sc2c1,inactive,2.15 µM (active),inactive,,inactive,48.2 µM (active),inactive,inactive,inactive,
CCCCCCCCCC/C=C/C#N,inactive,inactive,inactive,,inactive,,inactive,inactive,,inactive
C[C@]12C(=O)OC(=O)[C@H]1[C@H]1C=C[C@@H]2C1,inactive,inactive,inactive,,inactive,inactive,inactive,inactive,,
CC1=CC(=O)CC(C)(C)C1=O,inactive,inactive,inactive,,inactive,,inactive,inactive,,inactive
COC(=O)c1ccc(OC)cc1,inactive,inactive,inactive,,inactive,inactive,inactive,inactive,inactive,
O=c1[nH]cnc2c1ncn2[C@@H]1O[C@H](CO)[C@@H](O)[C@H]1O,inactive,inactive,inactive,,inactive,inactive,inactive,inactive,inactive,
CCCCCCCCCCCCOCCOS(=O)(=O)O,inactive,inactive,inactive,,inactive,,inactive,inactive,inactive,inactive
COc1cc(C)ccc1C(C)C,inactive,inactive,inactive,,inactive,,inactive,inactive,inactive,inactive
CC/C=C\CCOC(=O)CCCCC,inactive,inactive,inactive,,inactive,,inactive,inactive,inactive,inactive
CC1(C)S[C@@H]2[C@H](NC(=O)C(C(=O)O)c3ccccc3)C(=O)N2[C@H]1C(=O)O (stereo not given in full),inactive,inactive,inactive,inactive,inactive,,inactive,inactive,inactive,
C=CC1CO1 (stereo not given),inactive,inactive,inactive,,inactive,inactive,inactive,inactive,inactive,inactive

SMILES,Potency [1],Potency [2],outcome [3],Potency [4],Potency [5],Potency [6],Potency [7],outcome [8],Potency [9],Potency [10]
ClC(Cl)Cl,inactive,inactive,inactive,,inactive,inactive,inactive,inactive,inactive,
CCN(CC)CCNC(=O)COc1ccc(Cl)cc1,inactive,inactive,inactive,,inactive,inactive,inactive,inactive,inactive,inactive
O=C(O)c1ccccc1Nc1cc(Cl)ccc1C(=O)O,inactive,inactive,inactive,,inactive,inactive,inactive,inactive,,
CC(C)c1ccccc1,inactive,inactive,inactive,,inactive,,inactive,,,inactive
CC(=O)Oc1cc(C(C)C)c(OCCN(C)C)cc1C,inactive,inactive,inactive,inactive,inactive,,inactive,inactive,inactive,
OCc1c2ccccc2cc2ccccc12,inactive,inactive,inactive,inactive,inactive,,inactive,inactive,inactive,
C[C@@H](N)C(=O)O,inactive,inactive,inactive,,inactive,inactive,inactive,inactive,,
CC1(C)O[C@@H]2C[C@H]3[C@@H]4CCC5=CC(=O)CC[C@]5(C)[C@@]4(F)[C@@H](O)C[C@]3(C)[C@]2(C(=O)CCl)O1,inactive,inactive,inactive,,inactive,,inactive,inactive,,inactive
CC(CNC1CCCCC1)OC(=O)c1ccccc1 (stereo not given),inactive,inactive,inactive,inactive,inactive,,inactive,inactive,inactive,
CC(=O)N[C@@H](CC(C)C)C(=O)O,inactive,inactive,inactive,,inactive,inactive,inactive,inactive,inactive,inactive
C=CCc1cc(OC)c(O)c(C(=O)NCCO)c1,inactive,inactive,inactive,inactive,,,inactive,inactive,inactive,
CCOC(=O)[C@H](CCc1ccccc1)N[C@@H](C)C(=O)N1Cc2cc(OC)c(OC)cc2C[C@H]1C(=O)O,inactive,9.44 µM (active),inactive,,inactive,,inactive,inactive,inactive,inactive
CCCCC1CCC(=O)O1 (stereo not given),inactive,inactive,inactive,inactive,inactive,,inactive,inactive,inactive,
NCCCN1CCN(CCCN)CC1,inactive,inactive,inactive,,inactive,inactive,inactive,inactive,,
CC(=O)OC1C2(C)CCC(C2)C1(C)C (stereo not given),inactive,inactive,inactive,inactive,inactive,,inactive,inactive,inactive,
CC(=O)Nc1ccc(C)c(Cl)c1,inactive,inactive,inactive,,inactive,inactive,inactive,inactive,,
O=C(O)CN(CCN(CC(=O)O)CC(=O)O)CCN(CC(=O)O)CC(=O)O,inactive,inactive,inactive,,inactive,,inactive,inactive,,inactive
C=O,inactive,inactive,inactive,,inactive,inactive,inactive,inactive,inactive,
CCCCCCCCCCCCCCCCOP(=O)([O-])OCC[N+](C)(C)C,inactive,inactive,inactive,inactive,,,inactive,,,
